Sampled rows, rich in hits. Any-hit rate of the full collection: about 0.9%.
RECQ1 inh-1 – qHTS Assay for Inhibitors of RecQ-Like Dna Helicase 1 (RECQ1) | ATP-dependent DNA helicase Q1 (Homo sapiens), P46063 | RECQ1 DNA unwinding, red fluorescence kinetic read | Potency, µM (top dose mostly 57.3 µM), for inactives: at the top dose activity, negative = inhibition, most hits filed as inhibitors | 240,000 tested, 0.54% active;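 also: plate controls were vehicle for no effect and no enzyme for full effect; nearly all actives have a fitted effect of over 30% in size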
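50 nM RECQ1T1 preincubated 15 min with compound in Tris pH 8.0 buffer with MgCl2, DTT, Tween-20 and 2.5 ug/ml poly(dI-dC); started with 200 nM TAMRA/BHQ-2 forked duplex and 2 mM ATP. Unwinding read as fluorescence (525/598 nm), two reads 2 h apart.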
BLM inh – qHTS Assay for Inhibitors of Bloom's syndrome helicase (BLM). AID 2528, 2010. recombinant BLM DNA unwinding, fluorescence dequenching. 350,000 tested, 0.2% active. Potency, µM (highest dose often 56.1 µM), for the others: at the top dose activity change, negative = inhibition, most hits filed as inhibitors. RecQ-like DNA helicase BLM (Homo sapiens), P54132;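 also: plate controls were vehicle for no effect and no enzyme for full effect; nearly all actives have a fitted effect of over 35% in size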
GoLoco inh red – qHTS Assay for Inhibitors of RGS12 GoLoco Motif Activity (Red Fluorophore) | Guanine nucleotide-binding protein G(i) subunit alpha-1 (Homo sapiens), P63096 | Gai1:RGS12 GoLoco peptide FP, rhodamine, 10 min | Potency, µM (top dose mostly 61.6 µM), without a hit: top-dose activity, negative = inhibition, actives largely listed as inhibitors | 230,000 tested, 0.44% active | AID 880, 2007; active = well fitted inhibition curve with a large enough effect, not every such curve was filed as active; inactive = no such curve, though single readings can be large or run the other way; also: nearly all actives have a fitted effect of over 30% in size
TexasRed fluor – Total Fluorescence Counterscreen for Inhibitors of the Interaction of Thyroid Hormone Receptor and Steroid Receptor Coregulator 2; Potency, µM (top dose mostly 106 µM), for inactives: at the top dose fluorescence change, negative = quenching; 280,000 tested, 0.29% active; TRb/SRC2 Texas Red total fluorescence interference; active = well fitted curve in either direction with a large enough effect; inconclusive = small, poorly fitted or top-dose-only effect
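Human TRb ligand-binding domain at 0.6 uM with 20 nM Texas Red SRC2 peptide in Tris buffer containing 1 uM T3 and 5% DMSO, incubated with compound 5 h at ambient temperature. Total fluorescence (555/632 nm) calculated as parallel + 2 × perpendicular.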
APE1 inh – qHTS Assay for Inhibitors of the Human Apurinic/apyrimidinic Endonuclease 1 (APE1); AID 2517, 2012; recombinant APE1, TAMRA/BHQ-2 abasic DNA cleavage fluorescence; 350,000 tested, 0.35% active; Potency, µM (highest dose often 65.8 µM), for inactives: top-dose activity change, negative = inhibition, usual class: inhibitors; DNA repair nuclease/redox regulator APEX1 (Homo sapiens), P27695;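 also: plate controls were vehicle for no effect and reference inhibitor for full effect; nearly all actives have a fitted effect of over 55% in size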
Target sequence (P27695 whole entry, looked up): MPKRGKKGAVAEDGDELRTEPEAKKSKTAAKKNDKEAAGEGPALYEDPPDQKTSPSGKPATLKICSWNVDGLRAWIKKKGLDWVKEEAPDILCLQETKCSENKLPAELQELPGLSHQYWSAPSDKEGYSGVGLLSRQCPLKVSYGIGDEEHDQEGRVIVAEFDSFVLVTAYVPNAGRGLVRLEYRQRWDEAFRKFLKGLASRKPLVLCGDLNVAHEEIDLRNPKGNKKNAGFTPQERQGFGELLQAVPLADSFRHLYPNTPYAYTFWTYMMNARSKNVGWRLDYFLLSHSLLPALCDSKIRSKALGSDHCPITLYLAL
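Endonuclease cleavage of a quenched abasic-site DNA duplex (50 nM) by APE1 (0.75 nM) was tracked by TAMRA dequenching. Compounds were preincubated with enzyme 15 min at room temperature; data normalized to buffer-only and DMSO wells plus NSC13755 control.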
TRb-SRC2 inh – qHTS for Inhibitors of the Interaction of Thyroid Hormone Receptor and Steroid Receptor Coregulator 2. 280,000 tested, 0.065% active. Thyroid hormone receptor beta (Homo sapiens), P10828. TRbeta-SRC2 peptide binding, fluorescence polarization; receptor liganded with 1 µM T3. Potency, µM (titrated, usually from 106 µM), inactives show at the top dose activity change, negative = inhibition, actives largely listed as inhibitors;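 also: plate controls were bound peptide for no effect and peptide without receptor for full effect; nearly all actives have a fitted effect of over 50% in size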
Target sequence (P10828 whole entry, looked up): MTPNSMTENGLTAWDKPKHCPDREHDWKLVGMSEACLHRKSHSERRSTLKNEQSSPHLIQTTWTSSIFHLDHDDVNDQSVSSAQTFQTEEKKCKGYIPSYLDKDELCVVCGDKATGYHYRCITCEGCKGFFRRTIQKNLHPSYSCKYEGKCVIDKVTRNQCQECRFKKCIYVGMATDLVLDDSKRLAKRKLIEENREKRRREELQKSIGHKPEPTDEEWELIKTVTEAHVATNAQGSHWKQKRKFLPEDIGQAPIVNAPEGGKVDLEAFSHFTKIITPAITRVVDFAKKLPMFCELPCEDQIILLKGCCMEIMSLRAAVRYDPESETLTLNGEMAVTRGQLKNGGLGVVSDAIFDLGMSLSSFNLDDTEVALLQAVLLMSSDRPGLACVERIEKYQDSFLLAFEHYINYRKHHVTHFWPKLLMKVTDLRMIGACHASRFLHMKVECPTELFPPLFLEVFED
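Human TRb LBD (0.6 uM) plus Texas Red-labeled SRC2 peptide (20 nM), 1uM T3, 5% DMSO, 5 hr at ambient temperature. Decreased polarization (555/632 nm) flags inhibition; data normalized to free and bound peptide controls.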
RECQ1 inh conf – Confirmation qHTS Assay for Inhibitors of RecQ-Like Dna Helicase 1 (RECQ1); shares compounds with RECQ1 inh-1; Potency, µM (highest dose often 229 µM), without a hit: at the highest dose activity change, negative = inhibition, usual class: inhibitors; 610 tested, 28% active; RECQ1 helicase DNA unwinding, fluorescence; also: nearly all actives have a fitted effect of over 45% in size
RECQ1 ADP FP – Counterscreen for RECQ1 Inhibitors: ADP Fluorescence Polarization Displacement Assay. shares compounds with RECQ1 inh-1. ADP fluorescence polarization displacement counterscreen. Potency, µM (doses to about 228 µM), for the others: at the top dose activity change, negative = inhibition, most hits filed as inhibitors. 530 tested, 27% active. AID 2711, 2010; also: nearly all actives have a fitted effect of over 45% in size
RECQ1 inh-2 – Confirmation qHTS Assay for Inhibitors of RecQ-Like Dna Helicase 1 (RECQ1) - Round 2 Cherry Picks; shares compounds with RECQ1 inh-1; recombinant RECQ1 DNA unwinding, red fluorescence; Potency, µM (titrated, usually from 119 µM), for inactives: top-dose activity, negative = inhibition, most hits filed as inhibitors; 1,100 tested, 15% active; AID 504841, 2011; also: nearly all actives have a fitted effect of over 50% in size
Starred values were filed as active, the others as inactive; i = inactive; ? = inconclusive; nt = no result shown; [ ] = another dose, or the depositor's remark. Unless noted, calls follow the shape of the dose curve; as a rule, active = well fitted curve in the direction sought with a large enough effect; inconclusive = small, poorly fitted or top-dose-only effect, or another doubt; inactive = no such curve, though single readings can be large; an effect the other way counts as inactive or inconclusive. Unless noted, % is scaled to controls: 0 for no effect and ±100 for the full control effect; potency is read from the fitted curve at half-maximal effect.

SMILES | RECQ1 inh-1 | BLM inh | GoLoco inh red | TexasRed fluor | APE1 inh | TRb-SRC2 inh | RECQ1 inh-2 | others
COC(=O)CSc1nc2c(c(-c3ccc(O)cc3)c1C#N)CCCC2 | -1% | -15% | 6% | -2% | -2% | -2% | nt
Cc1csc(NC(=O)CSc2nnc(-c3ccc(S(=O)(=O)N4CCCC4)cc3)o2)n1 | -1% | 1% | -5% | 2% | 0% | 1% | nt | RECQ1 inh conf=8%;RECQ1 ADP FP=11%
COc1cccc(C(C(=O)NCc2ccco2)N(C(=O)Cn2nnc3ccccc32)C2CC2)c1OC (stereo unspecified) | ? | -1% | 4% | 1% | 0% | 6% | -11%
C[C@]12C[C@@](C)(C=C1/C=C/c1ccc(F)cc1)C(=O)C[C@H]2c1ccc(F)cc1 | 26% | 3% | 2% | -1% | 3% | -6% | nt
O=C(O)CCC(=O)N1CCc2cc(S(=O)(=O)N3CCCCC3)ccc21 | 9% | -3% | 4% | 0% | 6% | 3% | nt | RECQ1 inh conf=-2%;RECQ1 ADP FP=12%
CC(=O)Nc1ccc(Nc2ccc3cc(S(=O)(=O)N4CCCCC4)ccc3n2)cc1 | nt | -9% | nt | -6% | nt | 4% | nt
NC(N)=NCC1COC2(CCCCC2)O1 (stereo unspecified) | nt | nt | nt | nt | 5%[21 µM] | nt | nt
O=[N+]([O-])c1ccc(C(=S)N2CCN(c3ccc(F)cc3)CC2)cc1 | i | -5% | 0% | 0% | 11% | 3% | nt
CNC(=O)COC(=O)c1c2c(nc3ccccc13)CCC2 | ? | -12% | 14% | -2% | -5% | 5% | ?
Cc1cccc(CNc2cc(-c3ccoc3)ncn2)c1 | ? | -13% | 18% | 3% | -3% | -4% | -11%
Cc1ccnc(NS(=O)(=O)c2ccc(NC(=O)Cc3cccs3)cc2)n1 | 25µM* | -13% | 38% | 1% | ? | 0% | ?
CCCCCCCCCCCCCCO | nt | nt | nt | 0%[201 µM] | nt | 6%[201 µM] | nt
COc1ccc(Cl)cc1NC(=O)c1sc(-n2nc(C)c(Cc3ccccc3)c2C)nc1C | nt | -1% | nt | -10% | nt | -4% | nt
Cc1cc(C)n(CCC(=O)Nc2ccc(Cl)cc2)n1 | nt | -4% | nt | -1% | nt | 1% | nt
CC(=O)C(Sc1ccc2nnc(-c3ccc(C)cc3)n2n1)C(C)=O | ? | -6% | 13% | -8% | -15% | -10% | ?
CC1CCN(S(=O)(=O)c2ccc3c(c2)CCN3C(=O)CCC(=O)O)CC1 | -1% | 1% | 0% | 0% | -1% | 12% | nt | RECQ1 inh conf=4%;RECQ1 ADP FP=-1%
CC(Sc1nnc(COc2ccc(Cl)cc2)n1Cc1ccccc1)C(=O)O (stereo unspecified) | -1% | 3% | 4% | 0% | 4% | -10% | nt | RECQ1 inh conf=17%;RECQ1 ADP FP=1%
CCN(CC)C(=O)CSc1nc2ccc(NC(=O)CSc3nccn3C)cc2s1 | 20µM* | -12% | 15% | -2% | 0% | -11% | -13% | RECQ1 inh conf=?;RECQ1 ADP FP=?
O=C(O)c1ccc(NC(CSCc2ccc(F)cc2)C(=O)O)c([N+](=O)[O-])c1 (stereo unspecified) | 7% | 1% | -3% | 1% | -2% | 4% | nt | RECQ1 inh conf=23%;RECQ1 ADP FP=-6%
Cc1cc(=O)oc2c(CN3CCC(C)CC3)c(O)c(Cl)cc12 | 28µM* | -17% | 22µM* | 2% | ? | -27% | ?
O=C(O)/C(=C\c1ccc(Cl)cc1)c1ccc(S(=O)(=O)N2CCCC2)s1 | nt | nt | nt | nt | -7% | nt | nt
O=C1C=C(N(CCO)Cc2ccccc2)c2ccccc2C1=O | ? | ? | 10% | -4% | -1% | ? | ?
CCCCCCCCCCCC(=O)OC | nt | nt | nt | 1%[201 µM] | nt | -2%[201 µM] | nt
Cn1c(=O)n(Cc2ccco2)c(=N)c2c3c(sc21)CCC3 | -9% | -4% | 14% | -2% | 3% | -7% | nt
Cc1cc(OCc2nnc(SC(C)C(=O)O)n2Cc2ccccc2)ccc1Cl (stereo unspecified) | i | -4% | 6% | 0% | 2% | 12% | nt | RECQ1 inh conf=13%;RECQ1 ADP FP=-12%
SMILES | RECQ1 inh-1 | BLM inh | GoLoco inh red | TexasRed fluor | APE1 inh | TRb-SRC2 inh | RECQ1 inh-2 | others
CCOC(=O)C1=C(CS(=O)(=O)c2ccc(OC)c(Cl)c2)NC(=O)NC1c1cccc(OC)c1 (stereo unspecified) | nt | 0% | nt | 2% | nt | -8% | nt
N#Cc1c(-c2ccc(Cl)cc2)no[n+]1[O-] | nt | nt | nt | nt | -4% | nt | nt
CC1CN(S(=O)(=O)c2ccc(C(=O)Nc3ccc(S(=O)(=O)Nc4nccs4)cc3)cc2)CC(C)O1 (stereo unspecified) | 7% | -3% | 9% | 1% | -11% | -6% | nt | RECQ1 inh conf=-4%;RECQ1 ADP FP=7%
CCNC(=O)CCSc1nnc(-c2ccc(O)cc2)o1 | nt | 0% | nt | 1% | nt | 5% | nt
CNS(=O)(=O)c1cn(CC(=O)N2CCN(c3ccccc3OC)CC2)cc1S(=O)(=O)NC | nt | -4% | nt | -2% | nt | 5% | nt
O=C(Cn1nnc2ccccc2c1=O)N[C@@H](Cc1c[nH]c2ccccc12)C(=O)O | 7% | 0% | 6% | 0% | -1% | -7% | nt | RECQ1 inh conf=6%;RECQ1 ADP FP=2%
